# Compound activity as filed in PubChem.
# In the library only some 4.6% were active in any assay of this set; here they are far more common.
# HIF-2a block – HIF-2a inhibition. 786-0 RCC cells HIF-2a reporter, luciferase luminescence, overnight. inhibition, % at 18.8 µM. 360,000 compounds, 0.72% hits;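 active = inhibition of the luminescence signal of 40% or more relative to plate controls, in a single-dose primary screen at 18.75 µM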
# KKLEB cytotox – CF airway cell cytotoxicity counter-screen; KKLEB CF airway cells viability, ATPlite luminescence, overnight; active compounds read low; cells stimulated with P. aeruginosa culture filtrate; activity change (cytotoxicity), % at 5 µM; 360,000 compounds, 0.36% hits;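 active = corrected activity change at or below -50% at 5 µM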
# Mdm2 MdmX PPI – inhibitors of human Mdm2/MdmX interaction; 330,000 compounds, 3% hits; AID 485346; SaOS-2 split-luciferase Mdm2/MdmX complementation, luminescence; inhibition, % at 8 µM; O15151+Q00987;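 active = inhibition of at least 50% at 8 µM in the primary screen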
# ABHD5-PLIN5 inh – inhibitors of human ABHD5-perilipin-5 interaction. Q00G26+Q8WTS1. Split G. princeps luciferase complementation, luminescence, 4 h. inhibition, % at 4 µM. 360,000 compounds, 0.78% hits;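 active = inhibition above the mean inhibition across every tested compound plus 3 SD, cut at about 22% in these data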;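 note: 0% = DMSO only wells and the 100% control is not disclosed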
# Target sequence (Q00G26 whole entry, looked up): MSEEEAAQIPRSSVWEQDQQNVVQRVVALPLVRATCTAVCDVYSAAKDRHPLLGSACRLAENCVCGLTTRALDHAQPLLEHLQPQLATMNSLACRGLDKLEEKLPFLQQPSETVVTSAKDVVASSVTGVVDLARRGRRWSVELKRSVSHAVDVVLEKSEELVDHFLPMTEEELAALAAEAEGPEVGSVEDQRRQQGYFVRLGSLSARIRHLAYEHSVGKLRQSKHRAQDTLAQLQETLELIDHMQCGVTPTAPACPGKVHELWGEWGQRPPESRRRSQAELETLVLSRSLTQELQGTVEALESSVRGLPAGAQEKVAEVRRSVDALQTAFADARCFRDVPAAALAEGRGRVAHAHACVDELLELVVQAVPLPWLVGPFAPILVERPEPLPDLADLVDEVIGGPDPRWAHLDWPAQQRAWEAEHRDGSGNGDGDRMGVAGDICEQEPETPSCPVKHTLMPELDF
# Target sequence (Q8WTS1 whole entry, looked up): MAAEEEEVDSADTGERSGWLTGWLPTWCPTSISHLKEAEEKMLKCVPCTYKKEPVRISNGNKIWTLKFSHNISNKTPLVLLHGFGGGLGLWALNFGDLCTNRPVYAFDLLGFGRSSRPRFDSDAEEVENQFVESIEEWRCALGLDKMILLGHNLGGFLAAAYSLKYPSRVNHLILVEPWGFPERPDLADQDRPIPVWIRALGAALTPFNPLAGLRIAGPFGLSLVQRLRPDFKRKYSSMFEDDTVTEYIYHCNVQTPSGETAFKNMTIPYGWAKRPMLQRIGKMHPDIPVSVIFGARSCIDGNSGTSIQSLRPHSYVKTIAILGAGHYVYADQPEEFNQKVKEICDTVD
# CF NFkB block – inhibitors of cystic fibrosis induced NF-kB | KKLEB NF-kB-GFP reporter, PAF-induced, GFP fluorescence overnight | inhibition, % at 5 µM | 360,000 compounds, 0.86% hits | AID 588850;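 active = at least 50% inhibition at 5 µM, scaled per plate between neutral and stimulator controls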;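 note: PAF is a Pseudomonas aeruginosa culture filtrate used as stimulus; plate controls were PAF-stimulated DMSO wells for no effect and unstimulated DMSO wells for full effect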
# Peg3 promoter – inhibitors of Peg3 promoter | 360,000 compounds, 1.7% hits | AID 588405 | inhibition, % at 20 µM | HeLa PEG-Prom luciferase reporter, luminescence, overnight;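 active = inhibition of at least 50% at 20 µM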
# HIF-2a conf – HIF-2a inhibition, single concentration confirmation; shares compounds with HIF-2a block; 786-0 RCC cells, HIF-2a luciferase reporter luminescence, overnight; inhibition, % at 18.8 µM; 1,800 compounds, 56% hits;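 active = mean inhibition across four replicates of at least 40 percent at the single tested concentration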
# HIF-1a counter – inhibits HIF-1a reporter, a counter-screen for HIF-2a inhibitors; shares compounds with HIF-2a block; MiaPaCa-2 HIF-1a luciferase reporter, desferoxamine, overnight; inhibition, % at 18.8 µM; 1,800 compounds, 72% hits;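 active = mean inhibition of the reporter signal across four replicates at the single tested dose of 50% or more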
# An asterisk follows results filed as active; · = not tested or not shown.
SMILES,HIF-2a block,KKLEB cytotox,Mdm2 MdmX PPI,ABHD5-PLIN5 inh,CF NFkB block,Peg3 promoter,HIF-2a conf,HIF-1a counter
CCOC(=O)C1CCCCN1C(=O)CCc1c(C)nc2cc(-c3ccccc3)nn2c1C (stereo not drawn),75*,3,-6,4,-19,-37,85*,74*
CS(=O)(=O)c1ccc(Cl)c(NC(=O)c2cccc(-n3cnnn3)c2)c1,51*,5,20,-9,1,24,8,23
Cc1[nH]c2ccc(C(=O)N3CCCC3)cc2c1C,-36,5,-19,-2,-4,-14,·,·
CC(=O)N(c1ccc(Cl)cc1)c1cn(C(C)=O)c2ccccc12,13,5,-1,15,6,9,·,·
CCOC(=O)c1c(C)[nH]c(C(=O)Nc2ccc(NC(C)=O)cc2)c1C,88*,4,18,1,3,2,96*,84*
Cc1oc(-c2ccc(Cl)cc2)cc1C(=O)N1CCC1(C)C(=O)O (stereo not drawn),-164,7,·,4,2,-172,·,·
COC(=O)CSc1nnc(-c2sc3ccccc3c2Cl)o1,90*,8,-27,3,0,8,95*,69*
CC(C)(C)S(=O)N1Cc2cc(CO)ccc2[C@@H]1CCO (stereo partly drawn),7,18,·,-2,-30,-12,·,·
Cc1ccc(-c2ccc3c(c2)O[C@H](CN(C)C(=O)Nc2ccc(C(F)(F)F)cc2)[C@H](C)CN([C@H](C)CO)S3(=O)=O)cc1,8,-4,·,-5,-23,20,·,·
Cc1ccn(CC(=O)N2CCCC(N3CCN(c4ccc(F)cc4)CC3)C2)n1 (stereo not drawn),7,0,15,2,-1,4,·,·
O=C1CCCCCN1Sc1ccccc1,44*,-5,6,-33,12,14,31,8
CN(C(=O)CSc1nnc(C(F)(F)F)n1C)c1c(N)n(Cc2ccccc2)c(=O)[nH]c1=O,3,5,·,6,10,2,·,·
CCOC(=O)COc1ccc(S(=O)(=O)N2CCN(c3ccccc3F)CC2)cc1,47*,5,0,2,6,9,13,-1
O=C(CSc1ccccc1F)NCC(c1ccco1)N1CCCCC1 (stereo not drawn),6,-22,·,4,8,-2,·,·
